# Experimental data published in PubChem BioAssay (NCI).
# About 79,000 compounds went through this panel and 15% of them were active in at least one assay; those are over-represented in the sample as a whole. Values without a mark were called inactive. Calls of active or inactive are those of the source. Cut-off read from the data, not from the text of the source: active = growth inhibition above about 70%; inactive = the rest.
# What was measured:
# [1] = NCI Yeast Anticancer Drug Screen. Data for the rad50 strain (AID 155);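 note: 0% = growth of vehicle-only cultures of the same strain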; settings: S. cerevisiae rad50 strain growth inhibition, active compounds read high
# In short: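 Cells are treated with compound, grown, and their growth is then scored against vehicle-only cultures of the same repair-deficient yeast strain.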
# [2] = NCI Yeast Anticancer Drug Screen. Data for the mec2-1 strain (AID 157); settings: S. cerevisiae mec2-1 strain, active compounds read high
# In short: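 Test agents were screened against the mec2-1 yeast strain, with defined DNA repair or cell cycle alteration. Growth was scored as inhibition against vehicle-only controls.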
# [3] = NCI Yeast Anticancer Drug Screen. Data for the sgs1 mgt1 strain (AID 161);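 note: 0% = growth of cultures given vehicle only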; settings: S. cerevisiae sgs1 mgt1 strain, active compounds read high
# In short: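 Read-out: growth inhibition vs vehicle controls. Cells: mutant yeast strain deficient in DNA damage repair.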
# [4] = NCI Yeast Anticancer Drug Screen. Data for the cln2 rad14 strain (AID 165);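 note: 0% = growth equal to vehicle treated cultures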; settings: S. cerevisiae cln2 rad14 strain, active compounds read high
# In short: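 Growth of compound-exposed yeast (cln2 rad14 genotype) measured and expressed as inhibition relative to vehicle.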
# [5] = NCI Yeast Anticancer Drug Screen. Data for the bub3 strain (AID 167); settings: S. cerevisiae bub3 mutant strain, active compounds read high
# In short: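 Part of a panel of yeast mutants defective in DNA damage repair or cell cycle regulation. Each strain is grown with compound, and inhibition is calculated relative to solvent-treated cultures.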
# [6] = NCI Yeast Anticancer Drug Screen. Data for the mlh1 rad18 strain (AID 175); settings: S. cerevisiae mlh1 rad18 strain growth inhibition, active compounds read high
# In short: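 In this whole-cell yeast screen, a strain with altered DNA damage repair is challenged with compound, and its growth is measured against matched vehicle-treated controls.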
# [7] = at 5.0 µM (retest, dose inferred, filed as 0.5)
# [8] = at 50.0 µM (retest, dose inferred, filed as 5.0)
Structure (SMILES),"growth inhibition [1, 7]","growth inhibition [1, 8]",growth inhibition ([1]; at 50.0 µM),"growth inhibition [2, 7]","growth inhibition [2, 8]",growth inhibition ([2]; at 50.0 µM),"growth inhibition [3, 7]","growth inhibition [3, 8]",growth inhibition ([3]; at 50.0 µM),"growth inhibition [4, 7]","growth inhibition [4, 8]",growth inhibition ([4]; at 50.0 µM),"growth inhibition [5, 7]","growth inhibition [5, 8]",growth inhibition ([5]; at 50.0 µM),"growth inhibition [6, 7]","growth inhibition [6, 8]",growth inhibition ([6]; at 50.0 µM)
Clc1ccc(Cl)c(SCCCN2CCNCC2)c1,36%,65%,79.7% (active),0%,32%,48.2%,35%,65%,54.2%,6%,39%,40%,18%,59%,82.4% (active),23%,43%,74.4% (active)
O=[N+]([O-])c1ccc2c(c1)[nH]c1ccccc12,-138%,36%,93.2% (active),-45%,-32%,40.1%,-65%,-11%,73.8% (active),-57%,-63%,68.6%,-66%,-40%,69.2%,-139%,-10%,89% (active)
CC(C)(CN1CCCCC1)C(/C=C/c1ccc(Cl)c(Cl)c1)=N\NC(=O)N/N=C(/C=C/c1ccc(Cl)c(Cl)c1)C(C)(C)CN1CCCCC1,42%,98% (active),90.5% (active),29%,99% (active),93.3% (active),41%,99% (active),92.8% (active),31%,98% (active),91.2% (active),39%,67%,91.8% (active),56%,99% (active),90% (active)
Nc1ccc2c(c1)C(=O)c1ccccc1-2,9%,57%,68.2%,3%,15%,26.1%,0%,6%,21.4%,1%,7%,11.6%,2%,9%,-6.55%,2%,25%,14.2%
CCCCCCCCCCCCOC(=O)C[n+]1cccc(C(=O)Nc2ccccc2)c1,96% (active),98% (active),99.2% (active),97% (active),99% (active),99.4% (active),95% (active),99% (active),99.5% (active),96% (active),99% (active),98.9% (active),96% (active),98% (active),98.8% (active),99% (active),99% (active),99.2% (active)
O=[N+]([O-])C(/C=C(\Cl)n1nnc2ccccc21)=C(/Cl)n1nnc2ccccc21,25%,36%,-1.95%,17%,18%,-3.7%,13%,26%,25.2%,11%,11%,13.4%,27%,27%,14.4%,22%,35%,17.3%
CC(=O)Oc1ccc(C)cc1C(C)(C)C,-1%,0%,57.6%,1%,-4%,54.8%,-2%,-2%,59.1%,1%,-1%,28.7%,0%,-7%,59.3%,-1%,0%,74.2% (active)
Cc1cc(Cl)ccc1C(=O)c1ccc2ccccc2c1C(=O)O,8%,44%,84% (active),-15%,49%,82.5% (active),3%,54%,78% (active),-7%,65%,83.5% (active),-24%,87% (active),82.4% (active),-36%,52%,78.8% (active)
NC(=S)c1cccc(OCCCOc2ccccc2)c1,2%,4%,99.2% (active),0%,14%,99.6% (active),11%,17%,98.7% (active),-8%,1%,98.2% (active),6%,13%,99.5% (active),4%,30%,99.3% (active)
Cc1cc(C)nc(NS(=O)(=O)c2ccc(NC(=O)c3cccnc3Nc3cccc(Cl)c3)cc2)n1,-2%,33%,45.9%,-9%,34%,13.1%,6%,51%,54.9%,-10%,35%,22.1%,-6%,41%,25.5%,-1%,53%,81.5% (active)
COc1ccc2cc(CNCCCCCCCCNCc3ccc4cc(OC)ccc4c3)ccc2c1,22%,99% (active),97.7% (active),6%,100% (active),97.2% (active),19%,99% (active),95.1% (active),9%,99% (active),94.5% (active),9%,100% (active),93.7% (active),31%,99% (active),97.2% (active)
Cc1ccc2c(c1)CSCCO2,86% (active),99% (active),99.3% (active),87% (active),100% (active),99.7% (active),87% (active),99% (active),99.5% (active),50%,100% (active),99.3% (active),90% (active),99% (active),99.5% (active),92% (active),99% (active),99.5% (active)
N#Cc1ccc2nc3ccc(N)cc3nc2c1,-22%,96% (active),79.2% (active),4%,76% (active),39.1%,-18%,86% (active),20.1%,-6%,82% (active),10.6%,-13%,82% (active),43.3%,-5%,96% (active),48%
O=C1CCS(=O)(=O)c2ccccc21,21%,100% (active),91.2% (active),-2%,99% (active),65.4%,24%,99% (active),57.7%,3%,94% (active),36.9%,34%,99% (active),33.4%,36%,99% (active),64%
O=[N+]([O-])c1ccc(NS(=O)(=O)c2ccccc2)c(NS(=O)(=O)c2ccccc2)c1,15%,75% (active),81.5% (active),14%,76% (active),73.4% (active),20%,81% (active),83.2% (active),27%,32%,82.1% (active),6%,43%,80.1% (active),11%,90% (active),71.7% (active)
O=C(c1ccc([N+](=O)[O-])cc1)C(Br)C(Br)c1ccnc2ccccc12 (stereo not drawn),25%,80% (active),98.2% (active),23%,63%,99.1% (active),21%,91% (active),98.9% (active),-1%,69%,96.7% (active),,,,18%,95% (active),98.8% (active)
CCC(c1ccc(Cl)cc1)C(C#N)c1ccccc1 (stereo not drawn),6%,40%,76.7% (active),7%,34%,49.2%,3%,53%,69.4%,2%,3%,-0.6%,,,,7%,30%,59%
CCCCNCCC1(c2ccccc2)C(=O)Oc2ccccc21 (stereo not drawn),-5%,14%,63.2%,-4%,18%,57.5%,-5%,35%,59.9%,0%,-17%,46.2%,-5%,-12%,-9.45%,-7%,10%,53%
